In PubChem BioAssay AID753 (Emory University Molecular Libraries Screening Center, 2007):
Some of the results follow. Inconclusive results are not listed. Values without a mark were called inactive.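 How the source made its calls: active means percent of control activity at or below 60%; inconclusive means HPLC trace unusable from injection failure or solvent front hiding peaks; inactive means the rest, plus ubiquitin peak ratio over a set limit.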

Target: Ubiquitin carboxyl-terminal hydrolase BAP1 (Homo sapiens) (UniProt Q92560)
Sequence (Q92560 whole entry, looked up): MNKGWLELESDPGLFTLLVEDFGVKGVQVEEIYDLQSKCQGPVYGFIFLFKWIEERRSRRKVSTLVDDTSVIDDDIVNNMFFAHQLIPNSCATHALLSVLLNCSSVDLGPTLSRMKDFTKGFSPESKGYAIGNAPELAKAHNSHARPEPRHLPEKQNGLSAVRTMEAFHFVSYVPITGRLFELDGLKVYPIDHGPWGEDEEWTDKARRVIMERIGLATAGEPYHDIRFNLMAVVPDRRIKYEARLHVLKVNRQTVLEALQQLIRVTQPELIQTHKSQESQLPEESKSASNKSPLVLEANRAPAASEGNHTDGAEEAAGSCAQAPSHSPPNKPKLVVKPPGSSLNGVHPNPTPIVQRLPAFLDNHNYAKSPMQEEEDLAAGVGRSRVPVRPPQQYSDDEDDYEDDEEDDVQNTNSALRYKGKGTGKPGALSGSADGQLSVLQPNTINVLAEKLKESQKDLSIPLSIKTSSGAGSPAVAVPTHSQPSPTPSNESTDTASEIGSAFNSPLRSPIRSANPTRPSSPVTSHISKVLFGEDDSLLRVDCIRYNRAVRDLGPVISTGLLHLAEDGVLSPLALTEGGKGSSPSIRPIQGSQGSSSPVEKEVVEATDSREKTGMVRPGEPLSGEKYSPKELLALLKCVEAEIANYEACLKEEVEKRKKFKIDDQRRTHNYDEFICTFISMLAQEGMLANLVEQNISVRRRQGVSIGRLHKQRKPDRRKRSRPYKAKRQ
Experiment: BAP1 deubiquitinase inhibitors, hit retest, confirmation, orthogonal assay, biochemical, Ub-ethyl ester substrate, HPLC readout (AID 753)
Details: purified BAP1, Ub-ethyl ester hydrolysis, at 20 µM, stronger effect = lower value

CCCCCn1c(=O)c(C(=O)NCc2ccccn2)c(O)c2ccccc21
% of control activity: 112%
